Screening results deposited in PubChem BioAssay by Broad Institute.
Sampled rows, rich in hits. Any-hit rate of the full collection: about 2.8%.
PglD DTNB: C. jejuni PglD acetyltransferase inhibitors, primary screen, biochemical, DTNB colorimetric, single point. UDP-N-acetylbacillosamine N-acetyltransferase PglD (Campylobacter jejuni). inhibition, % at 12.5 µM. AID 602405, 2012. actives 0.098% (n = 360,000). purified PglD enzyme, DTNB colorimetric CoA detection; in the data active = inhibition above about 16%, passing the limit was not always enough
SIRT5 inh: SIRT5 desuccinylase inhibitors, primary screen, biochemical, fluorescence imaging, single point, set 5. NAD-dependent protein deacylase sirtuin-5, mitochondrial (Homo sapiens), Q9NXA8. Purified SirT5, succinyl-peptide AMC, trypsin-coupled fluorescence. inhibition, % at 15 µM. actives 1.1% (n = 330,000). AID 652115, 2013; in the data active = inhibition above about 15%
Target sequence (Q9NXA8 whole entry, looked up): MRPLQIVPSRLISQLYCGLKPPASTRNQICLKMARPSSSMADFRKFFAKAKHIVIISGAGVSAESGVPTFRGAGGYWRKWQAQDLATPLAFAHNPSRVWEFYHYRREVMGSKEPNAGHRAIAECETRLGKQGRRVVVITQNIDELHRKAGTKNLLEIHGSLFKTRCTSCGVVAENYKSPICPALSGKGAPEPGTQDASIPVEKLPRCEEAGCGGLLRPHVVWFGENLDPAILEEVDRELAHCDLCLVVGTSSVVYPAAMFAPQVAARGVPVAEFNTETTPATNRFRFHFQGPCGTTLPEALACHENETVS
FGF22 binding: binders of human FGF22 protein, primary screen, FGF22 synaptogenesis inhibitor project, biophysical, thermal shift, single point | recombinant FGF22 thermal shift, SYPRO orange fluorescence; percent of sucrose octasulfate shift, DMSO zero | activity (Tm shift, normalised), % at 9.99 µM | actives 1.5% (n = 340,000) | AID 651658, 2012;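 active = mean Tm shift, scaled 0 neutral to 100 positive control, at about 1.3% or above, every replicate too, limit read from the data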
Target sequence (Q9HCT0 whole entry, looked up): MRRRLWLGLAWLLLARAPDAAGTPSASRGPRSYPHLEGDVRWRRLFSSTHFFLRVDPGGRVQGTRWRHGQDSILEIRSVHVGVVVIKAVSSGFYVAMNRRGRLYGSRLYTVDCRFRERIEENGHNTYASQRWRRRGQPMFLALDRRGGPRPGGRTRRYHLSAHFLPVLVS
dFosB activator: activators of delta FosB homodimer, primary screen, biochemical, fluorescence polarization, TAMRA-CDK5 oligo, single point. Protein FosB (Mus musculus), P13346. purified delta FosB; percent of positive-control signal above neutral wells. activation, % at 25 µM. actives 0.99% (n = 340,000). AID 493131, 2011;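 active = mean activation above about 17%, with every replicate also reaching it, limit read from the data, passing the limit was not always enough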
CDK5 p35 inh: inhibitors of human CDK5/p35 kinase, primary screen, biochemical, single concentration; Cyclin-dependent kinase 5 (Homo sapiens) + Cyclin-dependent kinase 5 activator 1 (Homo …; Recombinant CDK5/p35, ADP-Glo luminescence, 60 min; inhibition, % at 10 µM; actives 0.01% (n = 330,000);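 active = highest replicate inhibition of at least 50% and at least 75% of replicates reaching 50%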;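 also: plate controls were DMSO neutral control for no effect and GW8510 at 10 µM for full effect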
PvdQ inh: P. aeruginosa PvdQ acylase inhibitors, primary screen, biochemical, fluorescence, plate reader and imaging, single point; inhibition, % at 10 µM; AID 488965, 2010; actives 0.063% (n = 340,000); PvdQ acylase [Pseudomonas aeruginosa LESB58]; purified PvdQ acylase; in the data active = inhibition above about 30%, passing the limit was not always enough;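 also: 0% = vehicle neutral wells and 100% = reference inhibitor wells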
Starred values were filed as active, the others as inactive; x = not tested or not shown; ! = not active in a repeat.

SMILES	PglD DTNB	SIRT5 inh	FGF22 binding	dFosB activator	CDK5 p35 inh	PvdQ inh
COc1ccc(S(=O)(=O)N(C)C[C@@H]2Oc3c(NS(C)(=O)=O)cccc3C(=O)N([C@H](C)CO)C[C@H]2C)cc1	2	-6	0	x	x	x
Cc1ccc(-c2ccc(C3[C@@H]4CN(C(=O)Nc5ccc(C(F)(F)F)cc5)C[C@H]3N4)cc2)cc1 (some centres not stated)	x	-5	x	x	x	x
CO[C@@H]1CN(C)C(=O)c2ccc(NC(=O)c3ccccc3)cc2OC[C@@H](C)N(C(C)=O)C[C@H]1C	2	-3	0	x	x	x
CCC(=O)N1C[C@H]2[C@@H](c3ccccc31)[C@@H](CO)N2Cc1cc(F)ccc1F	0	28*	0	x	x	x
CCOc1ccc(C(=O)Nc2ccc(N3CCCC3)cc2)cc1	x	x	x	22*	-2	-7
N#C/C(=N\Nc1ccc(Cl)cc1)C(N)=S	-5	x	0	-5	2	11
CS(=O)(=O)Nc1ccc2c(c1)[C@@H]1C[C@@H](CC(=O)N3CCOCC3)O[C@@H](CO)[C@@H]1O2	0	2	0	x	x	x
CC(=O)Nc1cccn(Cc2c(Cl)cccc2Cl)c1=O	x	0	43*	-1	0	-14
CC(C)Cc1nc2ccccc2n1CCc1ccccc1	x	1	43*	-7	1	-11
Nc1ccc2c(c1)C(=O)c1cc(N)c(Cl)cc1-2	-1	x	43*	7	3	-11
C[C@@H]1CN([C@H](C)CO)C(=O)c2cc(NC(=O)Cn3cnnn3)ccc2O[C@@H]1CN(C)Cc1ccncc1	5	4	0	x	x	x
O=C(C1CCCC1)N1CC2(C1)[C@H](c1ccccc1)[C@H](CO)N2Cc1nccs1	x	18*	x	x	x	x
Cc1ccc(S(=O)(=O)Nc2ccc(S(=O)(=O)Nc3cc(C)nc(C)n3)cc2)cc1	-6	0	43*	-2	-4	-18
CCN(Cc1ccncc1)C(=O)CCc1nnc(CCc2ccc(OC)cc2)o1	2	-1	44*	-5	0	3
COc1ccc(CN2CCN(C(=O)c3ccccc3C(=O)c3ccccc3)CC2)cc1F	4	x	44*	x	x	x
Cn1cnc(CCNC(=O)C[C@H]2CC[C@@H]3[C@H](COC[C@H](O)CN3C(=O)Nc3ccc(F)cc3)O2)c1	1	9	0	x	x	x
COc1ccc(NC(=O)N2CCCCN3[C@H](CO)[C@@H](c4ccc(C5=CCCC5)cc4)[C@H]3C2)cc1	6	6	0	x	x	x
Cn1c(SCC(N)=O)nnc1-c1ccc(C(C)(C)C)cc1	3	x	0	-4	2	-6
CCCNC(=O)[C@@H]1[C@@H](CO)[C@@H]2Cn3c(ccc(C4=CCCC4)c3=O)[C@H]1N2S(C)(=O)=O	-3	-16	0	x	x	x
O=S(=O)(Nc1ccc(-c2ccc3nncn3n2)cc1)c1ccc(Cl)s1	x	2	0	-6	0	-9
Cc1ccc(OCCN2CCN(c3nc(NCc4ccco4)c4ccccc4n3)CC2)cc1	4	x	x	27*	0	-4
O=C(O)c1cc(-c2ccco2)nn1-c1cccc(Cl)c1	x	4	43*	-11	-7	-10
CCN1/C(=C/c2ccc3cc(C)ccc3[n+]2CC)Sc2cc(C)c(C)cc21	x	-1	0	-67	3	-1
COc1cc2c(cc1[N+](=O)[O-])-c1ccc([N+](=O)[O-])cc1C2	-2	x	0	x	x	x
O=C(Nc1ccc(N2CCN(C(=O)c3ccco3)CC2)cc1)c1ccc(F)cc1	0	x	x	0	0	-11
SMILES	PglD DTNB	SIRT5 inh	FGF22 binding	dFosB activator	CDK5 p35 inh	PvdQ inh
CCCN(C(=O)CSc1nnnn1C)C1CCS(=O)(=O)C1 (configuration not stated)	x	0	43*	1	-3	-3
C/C(CCc1ccccc1)=N\NC(=O)COc1ccccc1C	x	2	43*	4	-1	-7
C[C@@H]1CCCCO[C@H](CN(C)Cc2ccc(C(F)(F)F)cc2)[C@@H](C)CN([C@@H](C)CO)C(=O)c2cc(NS(=O)(=O)c3ccc(Cl)cc3)ccc2O1	0	15	0	x	x	x
O=C(O)Cc1c[nH]c2cccc(O)c12	1	33*	0	-12	-3	-4
O=C(c1cc(F)ccc1F)C1CCCN(C(=O)CCN2CCCCO2)C1 (configuration not stated)	-1	2	43*	-1	-1	-11
C/C(=N\Nc1ccc(C(=O)O)cc1)c1ccc(Br)cc1	-3	21*	0	-9	1	-5
C[C@@H]1CN([C@H](C)CO)S(=O)(=O)c2ccc(C#CC3CC3)cc2O[C@H]1CN(C)C(=O)c1ccccc1	0	0	0	x	x	x
CC1CCCC(NC(=O)CN(C)S(=O)(=O)c2cnc[nH]2)C1C (configuration not stated)	x	-2	43*	8	-1	-3
COc1cccc(S(=O)(=O)N2CCC3(CC2)CN(C(=O)Nc2cccc(F)c2)[C@@H](CO)c2[nH]c4cc(OC)ccc4c23)c1	x	-1	0	x	x	x
Cc1ccc(S(=O)(=O)N(C)C[C@H]2Oc3ccc(NC(=O)C4CC4)cc3CC(=O)N([C@H](C)CO)C[C@@H]2C)cc1	15*	3	0	x	x	x
CCCc1cc(NCCCn2ccnc2)n2nc(C)c(-c3ccccc3)c2n1	x	18*	0	-10	1	-8
COCC(=O)Nc1ccc2c(c1)[C@H]1C[C@H](CC(=O)N3CCN(C)CC3)O[C@H](CO)[C@H]1O2	-1	x	0	x	x	x
COC(=O)C1=C(C)Nc2c(c(=O)n(C)c(=O)n2C)C1c1cccc(O)c1 (configuration not stated)	3	20*	0	2	-1	3
CCCC#Cc1ccc([C@@H]2[C@@H](CO)N3CCCCN(CCC)C[C@@H]23)cc1	1	2	1	x	x	x
Cc1c(CN2CCCC(CO)(Cc3cccc(Cl)c3)C2)cnn1C (configuration not stated)	3	-6	43*	-7	0	-3
